# In PMC5540273 (PLoS ONE, 2017):
# Where “and” joins values, the source holds several entries; their conditions need not be identical. Equal entries are not always repeated. Where two headings read alike, the source gives them in different places.
# What was measured:
# [1] = system: BUB1; settings: concentration: 1 μM, replicates: in singlicate, n = 1
# [2] = system: CAMK1B; settings: concentration: 1 μM, replicates: in singlicate, n = 1
# [3] = system: CAMK1D; settings: concentration: 1 μM, replicates: in singlicate, n = 1
# [4] = system: CAMK1G; settings: concentration: 1 μM, replicates: in singlicate, n = 1
# [5] = system: CAMK1; settings: concentration: 1 μM, replicates: in singlicate, n = 1
# [6] = system: CAMK2A; settings: concentration: 1 μM, replicates: in singlicate, n = 1
# [7] = system: CAMK2B; settings: concentration: 1 μM, replicates: in singlicate, n = 1
# [8] = system: CAMK2D; settings: concentration: 1 μM, replicates: in singlicate, n = 1
# [9] = system: CAMK2G; settings: concentration: 1 μM, replicates: in singlicate, n = 1
# [10] = system: CAMK4; settings: concentration: 1 μM, replicates: in singlicate, n = 1
# [11] = system: CAMKK1; settings: concentration: 1 μM, replicates: in singlicate, n = 1
# [12] = system: CAMKK2; settings: concentration: 1 μM, replicates: in singlicate, n = 1
# [13] = system: CASK; settings: concentration: 1 μM, replicates: in singlicate, n = 1
# [14] = system: T1, CDC2L1; settings: concentration: 1 μM, replicates: in singlicate, n = 1
# T1 construct: gene CDK11B
# [15] = system: CDC2L2; settings: concentration: 1 μM, replicates: in singlicate, n = 1
# [16] = system: T2, CDC2L5; settings: concentration: 1 μM, replicates: in singlicate, n = 1
# T2 construct: gene CDK13
# [17] = system: T3, CDK11; settings: concentration: 1 μM, replicates: in singlicate, n = 1
# T3 construct: gene CDK19
# [18] = system: CDK2; settings: concentration: 1 μM, replicates: in singlicate; n = 1
# [19] = system: CDK3; settings: concentration: 1 μM, replicates: in singlicate; n = 1
# [20] = system: CDK4-cyclinD1; settings: concentration: 1 μM, replicates: in singlicate, n = 1
# 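Also: KINOMEscan kinase panel screen.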
smiles,measurement,setting,value
N#Cc1ccc(-c2cc(-c3c[nH]nc3-c3ccccn3)ccn2)cc1 [GW693028],%Inh,[1],34%
same,%Inh,[2],3%
same,%Inh,[3],1%
same,%Inh,[4],0%
same,%Inh,[5],1%
same,%Inh,[6],0%
same,%Inh,[7],1%
same,%Inh,[8],0%
same,%Inh,[9],13%
same,%Inh,[10],0%
same,%Inh,[11],0%
same,%Inh,[12],2%
same,%Inh,[13],9%
same,%Inh,[14],0%
same,%Inh,[15],0%
same,%Inh,[16],0%
same,%Inh,[17],12%
same,%Inh,[18],0%
same,%Inh,[19],6%
same,%Inh,[20],0%
Cc1ccc(NC(=O)c2ccnc(N3CCN(C)CC3)c2)cc1-c1ccc(C(=O)NCC2CC2)cc1 [GW775604],%Inh,[1],0%
same,%Inh,[2],0%
same,%Inh,[3],0%
same,%Inh,[4],0%
same,%Inh,[5],0%
same,%Inh,[6],0%
same,%Inh,[7],0%
same,%Inh,[8],0%
same,%Inh,[9],0%
same,%Inh,[10],0%
same,%Inh,[11],0%
same,%Inh,[12],0%
same,%Inh,[13],10%
same,%Inh,[14],0%
same,%Inh,[15],0%
same,%Inh,[16],0%
same,%Inh,[17],0%
same,%Inh,[18],0%
same,%Inh,[19],34%
same,%Inh,[20],0%
Fc1ccc(-c2ncn(CCCN3CCOCC3)c2-c2cccnc2)cc1 [SB-211743],%Inh,[1],4%
same,%Inh,[2],0%
same,%Inh,[3],0%
same,%Inh,[4],0%
same,%Inh,[5],0%
same,%Inh,[6],0%
same,%Inh,[7],0%
same,%Inh,[8],0%
same,%Inh,[9],0%
same,%Inh,[10],14%
same,%Inh,[11],0%
same,%Inh,[12],0%
same,%Inh,[13],6%
same,%Inh,[14],0%
same,%Inh,[15],0%
same,%Inh,[16],0%
same,%Inh,[17],0%
same,%Inh,[18],0%
same,%Inh,[19],16%
same,%Inh,[20],0%
CC(C)(CN)c1nc(-c2ccc(Cl)c(O)c2)c(-c2ccncc2)[nH]1.O=C(O)C(F)(F)F [SB-477794],%Inh,[1]; 1 µM,100% and 98.2%
same,%Inh,[2]; 1 µM,24% and 3%
same,%Inh,[3]; 1 µM,10% and 9%
same,%Inh,[4],0%
same,%Inh,[5]; 1 µM,19% and 13%
same,%Inh,[6],0%
same,%Inh,[7],0%
same,%Inh,[8]; 1 µM,11% and 0%
same,%Inh,[9]; 1 µM,0% and 17%
same,%Inh,[10],0%
same,%Inh,[11],0%
same,%Inh,[12]; 1 µM,0% and 4%
same,%Inh,[13]; 1 µM,18% and 0%
same,%Inh,[14],0%
same,%Inh,[15]; 1 µM,31% and 2%
same,%Inh,[16]; 1 µM,0% and 30%
same,%Inh,[17],0%
same,%Inh,[18],0%
same,%Inh,[19],7%
same,%Inh,[20]; 1 µM,25% and 64%
NCCNS(=O)(=O)c1ccc(-c2ccnc3[nH]ccc23)cc1 [GSK977617],%Inh,[1]; 1 µM,69% and 81%
same,%Inh,[2]; 1 µM,52% and 70%
same,%Inh,[3]; 1 µM,78% and 72%
same,%Inh,[4]; 1 µM,44% and 21%
same,%Inh,[5]; 1 µM,58% and 42%
same,%Inh,[6]; 1 µM,16% and 6%
same,%Inh,[7]; 1 µM,2% and 0%
same,%Inh,[8]; 1 µM,42% and 23%
same,%Inh,[9]; 1 µM,42% and 20%
same,%Inh,[10]; 1 µM,59% and 44%
same,%Inh,[11]; 1 µM,31% and 9%
same,%Inh,[12]; 1 µM,37% and 16%
same,%Inh,[13]; 1 µM,19% and 21%
same,%Inh,[14]; 1 µM,0% and 14%
same,%Inh,[15]; 1 µM,13% and 15%
same,%Inh,[16],0%
same,%Inh,[17]; 1 µM,9% and 0%
same,%Inh,[18],0%
same,%Inh,[19],0%
same,%Inh,[20],0%
COc1cc2ncn(-c3cc(OCc4sccc4Cl)c(C(N)=O)s3)c2cc1OC [GSK448459],%Inh,[1],55%
same,%Inh,[2],25%
same,%Inh,[3],0%
same,%Inh,[4],0%
same,%Inh,[5],4%
same,%Inh,[6],0%
same,%Inh,[7],0%
same,%Inh,[8],2%
same,%Inh,[9],12%
same,%Inh,[10],0%
same,%Inh,[11],4%
same,%Inh,[12],76%
same,%Inh,[13],12%
same,%Inh,[14],0%
same,%Inh,[15],10%
same,%Inh,[16],0%
same,%Inh,[17],9%
same,%Inh,[18],0%
same,%Inh,[19],8%
same,%Inh,[20],0%
O=C(NCCCN1CCOCC1)c1cccc(Nc2nccc(Nc3ccc(Oc4ccccc4)cc3)n2)c1 [GW663929],%Inh,[1],28%
same,%Inh,[2],37%
same,%Inh,[3],33%
same,%Inh,[4],0%
same,%Inh,[5],55%
same,%Inh,[6],3%
same,%Inh,[7],6%
same,%Inh,[8],2%
same,%Inh,[9],0%
same,%Inh,[10],0%
same,%Inh,[11],0%
same,%Inh,[12],7%
same,%Inh,[13],7%
same,%Inh,[14],10%
same,%Inh,[15],26%
same,%Inh,[16],0%
same,%Inh,[17],15%
same,%Inh,[18],0%
same,%Inh,[19],0%
same,%Inh,[20],6%
c1ccc(-c2n[nH]cc2-c2ccnc3ccccc23)nc1 [GW271431],%Inh,[1],0%
same,%Inh,[2],23%
same,%Inh,[3],28%
same,%Inh,[4],13%
same,%Inh,[5],23%
same,%Inh,[6],0%
same,%Inh,[7],0%
same,%Inh,[8],19%
same,%Inh,[9],25%
same,%Inh,[10],0%
same,%Inh,[11],17%
same,%Inh,[12],30%
same,%Inh,[13],0%
same,%Inh,[14],0%
same,%Inh,[15],24%
same,%Inh,[16],0%
same,%Inh,[17],34%
same,%Inh,[18],0%
same,%Inh,[19],0%
same,%Inh,[20],0%
